Screening results (PubChem)
EWS-Fli inh: EWS/Fli-driven NR0B1 reporter inhibitors, primary screen, A673 cells, NR0B1 luciferase, luminescence, MLPCN library | hit rate 0.67% among 350,000 | inhibition, % at 12.6 µM | viability-normalised;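 active means mean inhibition of at least 50% after viability correction, with every replicate also passing that limit; inconclusive means mean reaches 50% but only one of two replicates passes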;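 further: firefly luciferase signal divided by Alamar Blue viability fluorescence both relative to DMSO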
MITF act: activators of MITF-driven TRPM1 promoter reporter, primary screen, cell-based, SK-MEL-5, luciferase, single point. hit rate 0.75% among 300,000. activation, % at 12.5 µM. SK-MEL-5 TRPM1-promoter luciferase, 24 h; % of positive control, neutral wells = 0;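 active means mean activation of at least 80% with every replicate also reaching 80%; inconclusive means mean reaches 80% but some replicate falls short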;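 further: 0% = neutral control wells and 100% = parthenolide positive control wells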
TRPM1 prom inh: inhibitors of MITF-dependent TRPM1 promoter reporter, primary screen, cell-based, SK-MEL-5, single point, luciferase | SK-MEL-5 TRPM1 promoter luciferase, 24 h | inhibition, % at 12.5 µM | hit rate 0.83% among 330,000 | AID 488899, 2010;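 active means mean inhibition across replicates of 60% or more, whatever share of single replicates reaches that level; inconclusive means some that reach 60%, reason not given; inactive means mean inhibition across replicates below 60%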
Wnt bcat act: Wnt/beta-catenin pathway activators, primary screen, cell-based, plate reader, single point; hit rate 1.2% among 300,000; activation, % at 9.35 µM; Wnt/beta-catenin reporter cell assay, activator; in the data active means activation above about 30%, passing the limit was not always enough; inconclusive means no clear call, values can overlap the other calls;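 further: 0% = neutral control wells and 100% = positive control wells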
PAX8 inh HTS: inhibitors of PAX8-driven TPO luciferase reporter, primary screen, RMG-I cells, single concentration. SteadyGlo, 24 h. inhibition, % at 12.6 µM. AID 652154, 2013. hit rate 1.2% among 360,000;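 active means mean replicate inhibition at least 60% with every replicate also reaching 60%; inconclusive means only one of the two criteria is met; inactive means mean below 60% and not all replicates reaching 60%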;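 further: luciferase light reporting Pax8 driven TPO promoter activity; plate controls were median of neutral control wells for no effect and mitoxantrone controls for full effect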
esBAF inh: Bmi1 luciferase reporter increase in mESCs, primary screen, esBAF inhibitor project, mouse ES cells, Bmi1 luciferase knock-in, single point | 24 h; 100% = twice the neutral-well signal | reporter increase, % at 12.5 µM | hit rate 2% among 350,000 | AID 602393, 2012; in the data active means activation above about 40%; inconclusive means no clear call, values can overlap the other calls;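 further: 0% = median of the plate's neutral control wells and 100% = double that signal; a rise in the Bmi1 reporter signal indicates esBAF inhibition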
Ring1 derepress: Ring1 mRNA increase in mouse ESCs, confirmation, esBAF inhibitor project, cell-based, mouse ESC, RT-qPCR, cherry-pick | shares compounds with esBAF inh | mouse ESC E14, Ring1 mRNA RT-qPCR fold change | fold change at 33 µM | 550 tested, under 10 active | AID 743176, 2013;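 active means Ring1 gene expression raised more than 2-fold over untreated cells in both replicates at either tested dose; inconclusive means only one replicate above 2-fold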;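 further: Ring1 transcript normalised to actin housekeeping signal by TaqMan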
Fgf4 repress: Fgf4 mRNA decrease in mouse ESCs, confirmation, esBAF inhibitor project, cell-based, mouse ESC, RT-qPCR, cherry-pick. AID 743177, 2013. shares compounds with esBAF inh. hit rate 4% among 550. mouse ESC E14, Fgf4 mRNA qPCR fold change; active compounds read low. Fgf4 expression fold change at 33 µM;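 active means Fgf4 expression under 0.8 fold of control in both repeat measurements at one or both tested doses; inconclusive means under 0.8 fold in just a single repeat measurement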;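 further: Fgf4 transcript normalised to actin in duplex TaqMan qPCR; cells exposed to compound for 24 h before lysis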
Bmi1 derepress: esBAF inhibition via Bmi1 de-repression, confirmation, cell-based, RT-qPCR, mouse ESC, single point, cherry-pick | 550 tested, under 10 active | mouse ESE14 ES cells, Bmi1 mRNA qPCR fold; active compounds read high | AID 743180, 2013 | fold change at 33 µM | shares compounds with esBAF inh;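 active means Bmi1 expression fold change above 6 at either tested concentration, seen in replicate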;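 further: higher fold means more Bmi1 de-repression and stronger esBAF inhibition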
A549 tox SP: A549 cell cytotoxicity, cytotoxicity control, plate reader, single point, cherry-pick. cell viability change % (negative = cytotoxic), % at 25 µM, hits read low. 550 tested, under 10 active. shares compounds with esBAF inh; call rule not given here
HepG2 tox SP: HepG2 cell cytotoxicity, cytotoxicity control, plate reader, single point, cherry-pick | shares compounds with esBAF inh | active compounds read low | activity change, negative = inhibition, % at 25 µM | hit rate 4% among 550 | AID 743189, 2013; in the data active means activity change below about -50%
HEK293 tox SP: HEK293 cell cytotoxicity, cytotoxicity control, plate reader, single point, cherry-pick. activity change, negative = inhibition, % at 25 µM, hits read low. hit rate 3% among 550. shares compounds with esBAF inh; in the data active means activity change below about -38%, passing the limit was not always enough
Numbers without * were called inactive; ? = inconclusive; / = no result shown. Rows were chosen to be rich in hits. Some 4% of all compounds tested hit in one or more screens of this group.

SMILES	EWS-Fli inh	MITF act	TRPM1 prom inh	Wnt bcat act	PAX8 inh HTS	esBAF inh	Ring1 derepress	Fgf4 repress	Bmi1 derepress	A549 tox SP	HepG2 tox SP	HEK293 tox SP
Cn1nc2c3cc(F)ccc3n(Cc3ccc(F)cc3)cc-2c1=O	4	2	-1	1	11	-15	/	/	/	/	/	/
O=C(NCC1CC1)[C@@H]1[C@@H](CO)[C@@H]2Cn3c(cccc3=O)[C@H]1N2CCc1ccccc1	3	/	/	/	/	1	/	/	/	/	/	/
Fc1cccc(-c2ncc(-c3ccccc3)o2)c1	-61	49	-51	42*	-100	73*	1.2	0.99	1.7	-6	2	-17
O=C(CCc1c[nH]c2ccccc12)N1CCCC1	-6	13	-14	3	-4	4	/	/	/	/	/	/
COc1ccc(-c2cc3ccccc3s2)cc1[C@H]1[C@H]2C=CC[C@@H](C)[C@@H]2C(=O)N1Cc1ccccc1	-101	66	-68	37*	-205	50*	1.1	1	1.6	-5	35	-11
C[C@H]1CCCCO[C@@H](CN(C)Cc2ccc3c(c2)OCO3)[C@@H](C)CN([C@@H](C)CO)C(=O)c2cc(NS(=O)(=O)c3ccccc3)ccc2O1	2	/	/	/	18	-2	/	/	/	/	/	/
Cc1ccc(OCc2cnc(Cl)s2)c(C)c1	-98	77	-81	5	-134	84*	1.1	0.95	1.8	2	-36	-6
Cc1ccc(C)c(OCc2nc3ccccc3[nH]2)c1	-43	69	-67	46*	-103	66*	1.4	1	1.6	-1	-34	-12
CC(C)C#Cc1cnc2c(c1)C(=O)N([C@@H](C)CO)C[C@@H](C)[C@H](CN(C)C(=O)Nc1cccc(F)c1)O2	-12	/	/	/	3	0	/	/	/	/	/	/
CC(C)NC(=O)N[C@H]1CC[C@@H](CC(=O)NCCN2CCCC2)O[C@H]1CO	-2	/	/	/	-4	-1	/	/	/	/	/	/
COc1ccc(S(=O)(=O)Nc2ccc3c(c2)C(=O)N([C@@H](C)CO)C[C@@H](C)[C@H](CN(C)Cc2ccncc2)O3)cc1	2	/	/	/	-4	-6	/	/	/	/	/	/
COCC(=O)Nc1ccc2c(c1)C(=O)N(C)[C@H]1CC[C@@H](CC(=O)NC3CCCC3)O[C@@H]1CO2	2	/	/	/	-11	3	/	/	/	/	/	/
COC(=O)c1cc(-c2ccc(OC)cc2)on1	8	13	-14	-3	-12	-8	/	/	/	/	/	/
C(=NN=Cc1c[nH]c2ccccc12)c1c[nH]c2ccccc12	-37	/	/	46*	/	74*	1.2	0.96	1.6	0	-26	-3
O=C(Nc1nccs1)C(=O)c1c[nH]c2ccccc12	/	?	-114	59*	-202	68*	1.1	0.87	1.5	-9	-13	-9
N#Cc1ccc(Nc2nc(-c3ccccc3)cs2)cc1	-87	/	/	26	-95	74*	1.6	0.81	2.4	7	-10	-9
CCS(=O)(=O)N[C@H]1C=C[C@@H](CC(=O)NC2Cc3ccccc3C2)O[C@@H]1CO	-2	/	/	/	0	1	/	/	/	/	/	/
O=C(Nc1ccc(Nc2ccccc2)cc1)Nc1ccccc1Cl	-143	102*	-100	24	-109	70*	1.4	0.82	1.6	-1	3	-19
Cc1ccc(NC(=S)NNc2ncc(C(F)(F)F)cc2Cl)c(C)c1	/	6	-10	/	/	-10	/	/	/	/	/	/
C[C@H](CO)N1C[C@H](C)[C@H](CN(C)S(=O)(=O)c2cn(C)cn2)OCCCC[C@H](C)Oc2ccc(NS(=O)(=O)c3cccs3)cc2C1=O	2	/	/	/	-18	-15	/	/	/	/	/	/
Cn1c(/C(C#N)=C(\O)c2ccc(Cl)s2)nc2ccccc21	/	18	-18	30*	13	70*	1.4	?	1.6	6	8	27
CCN(CC)CCCN(C(=O)c1cccs1)c1nc(-c2ccc(OC)cc2)cs1	/	/	28	/	/	-6	/	/	/	/	/	/
CC(=O)n1nc(-c2ccccc2)nc1NCc1ccc(N(C)C)cc1	-77	74	-69	13	-67	59*	1.1	0.92	1.2	-7	7	-17
C[C@H](CO)N1C[C@H](C)[C@H](CN(C)Cc2ccc(C(=O)O)cc2)OCCCC[C@H](C)Oc2ccc(NC(=O)NC3CCCCC3)cc2C1=O	-11	/	/	/	-5	-1	/	/	/	/	/	/
CCC(=O)Nc1ccc2c(c1)OC[C@@H](C)N(C(=O)COC)C[C@H](C)[C@@H](OC)CN(C)C2=O	7	/	/	/	5	-1	/	/	/	/	/	/
SMILES	EWS-Fli inh	MITF act	TRPM1 prom inh	Wnt bcat act	PAX8 inh HTS	esBAF inh	Ring1 derepress	Fgf4 repress	Bmi1 derepress	A549 tox SP	HepG2 tox SP	HEK293 tox SP
CC(C)NC(=O)NCC[C@H]1CC[C@@H](NC(=O)Nc2ccccc2)[C@@H](CO)O1	-6	/	/	/	0	-1	/	/	/	/	/	/
CO[C@H]1CN(C)C(=O)c2cc(NC(=O)C3CCC3)ccc2OC[C@@H](C)N(Cc2ccc(F)cc2)C[C@@H]1C	-2	/	/	/	17	6	/	/	/	/	/	/
O=C(Nc1ccc2ccccc2c1)c1cccc2ccccc12	-27	32	-32	-3	-105	77*	1.1	0.95	1.8	-9	22	-11
O=C(NC1CCCC1)c1cc(-c2ccccc2O)on1	-125	106*	-102	2	-136	61*	1.3	0.8	1.4	-13	9	-6
CN(CC(=O)Nc1ccccc1Br)C(=O)c1cc2c(s1)CCCCC2	-127	?	-91	43*	-223	67*	0.9	0.82	1.7	-2	-29	-21
CCn1c2ccccc2c2cc(NC(=O)N3CCCCC3)ccc21	-145	/	/	4	-231	96*	1.1	0.94	1.9	7	7	-1
COc1cccc(/C=N/NC(=O)C(=O)N/N=C/c2cccc(OC)c2O)c1O	11	1	3	-2	6	/	/	/	/	/	/	/
O=C(c1ccccc1)c1ccc2ccccc2c1	-107	61	-56	5	-120	75*	1.1	0.85	1.6	-5	-2	-11
O=C(CCc1nnc(CCc2c[nH]c3ccccc23)o1)NC1CCC1	-101	45	-43	29	-136	66*	0.93	0.96	1.5	-1	-31	4
